A short description of the assay: compounds altering in vitro BBB leakiness – cell-based, FITC-avidin fluorescence, HTS, primary screen (AID 1963498). Also: test concentration not given here. To be noted: brain endothelial barrier, actives lie on both sides.

A number with no mark means an inactive call. The source made the active and inactive calls. Rule as the data show it: active = fold change permeability below about 0.7 or above about 1.3; inactive = in between.

For the compound `CSC(N)=NCCC[C@H](N)C(=O)O`, the fold change permeability was 0.7 (active).
To `O=c1cc(-c2cccc3c2Sc2ccccc2S3)oc(N2CCOCC2)c1` belongs 1; to `NC(=O)c1ccccc1`, 1.2; to `CC(C)(C)NCC(O)c1ccc(O)c(CO)c1` (stereo unspecified), 0.9.
For `CCN(CC)CCOC(=O)C1(C2CCCCC2)CCCCC1` the value was 1.6 (active); for `O=C1S/C(=C\c2ccc(OCc3ccc(B(O)O)cc3)cc2)C(=O)N1Cc1ccc(F)cc1`, 1.2.
To `O=c1onc2cnc3ccccc3n12` belongs 1.1.
For the compound `O=C1NC(=O)/C(=C/c2ccc(-c3ccc(F)cc3O)o2)S1`, the fold change permeability was 1.
To `O=c1c(O)c(-c2ccc(O)c(O)c2)oc2cc(O)cc(O)c12` belongs 0.9; to `CN(C)c1cc2c(Nc3ccc4c(cnn4Cc4ccccc4)c3)ncnc2cn1`, 3.5 (active).
To `CSc1ccccc1N1CCN(CCCCCC(=O)NC2CCCc3ccccc32)CC1` (stereo unspecified) belongs 1.3 (active); to `O=c1ccc2ccc(O)c(O)c2o1`, 1.2; to `O=C1c2c(O)cc(O)cc2O[C@H](c2ccc(O)c(O)c2)[C@H]1O`, 1.
For `O=C(/C=C/c1ccc(O)cc1)c1ccc(O)cc1O` the value was 1.2.
With `CC1=C(C(=O)Nc2ccc3[nH]ncc3c2)C(c2ccc(F)cc2)NC(=O)N1` (stereo unspecified), the fold change permeability is 1.2.
To `CN1CCc2cccc3c2[C@H]1Cc1ccc(O)c(O)c1-3` belongs 1; to `O=C(O)CN(CCN(CC(=O)O)CC(=O)O)CCN(CC(=O)O)CC(=O)O`, 1; to `CC(N)(C(=O)O)c1ccc(C(=O)O)cc1` (stereo unspecified), 0.9.
To `Cn1cnc([N+](=O)[O-])c1Sc1ncnc2nc[nH]c12` belongs 1.1.
For `NCCOc1cc(C(=O)Nc2cc(OCCN)c3ccccc3n2)nc(C(=O)Nc2cc(OCCN)c3ccccc3n2)c1`, the fold change permeability is 0.9.
For `Nc1nc2[nH]cc(CCc3ccc(C(=O)N[C@@H](CCC(=O)O)C(=O)O)cc3)c2c(=O)[nH]1` the value was 0.9.
For `O=c1c(O)c(-c2ccc(O)cc2O)oc2cc(O)cc(O)c12` the value was 0.7 (active); for `CC(C)(C)C(=O)Oc1ccc(S(=O)(=O)Nc2ccccc2C(=O)NCC(=O)O)cc1`, 0.7 (active); for `COc1ccc(-c2cc(=O)c3c(O)c(OC)c(OC)cc3o2)cc1O`, 1.6 (active).
For the compound `CC(C)(N)C(=O)N[C@H](COCc1ccccc1)C(=O)N1CCC2(CC1)CN(S(C)(=O)=O)c1ccccc12`, the fold change permeability is 1.8 (active).
For `Cc1cc(C(=O)N2Cc3cnn(C)c3Nc3ccccc32)ccc1CNC(=O)N1CCN(Cc2cc(O)cc(O)c2)CC1` the value was 1.2; for `NCCCCN=C(N)N`, 1.3 (active); for `COc1cc2c(cc1O)[C@@H](Cc1ccc(O)c(Oc3ccc(C[C@@H]4c5cc(OC)c(OC)cc5CCN4C)cc3)c1)N(C)CC2`, 1.6 (active).
Take `COC(=O)C1=C(C)NC(C)=C(C(=O)OCCN(C)Cc2ccccc2)C1c1cccc([N+](=O)[O-])c1` (stereo unspecified): the fold change permeability was 1.
For the compound `CC(C)(CN1C(=O)C(Cl)=C(Cl)C1=O)CN1C(=O)C(Cl)=C(Cl)C1=O`, the fold change permeability was 1.1.
Consider `O[Si](CCCN1CCCCC1)(c1ccc(F)cc1)C1CCCCC1` (stereo unspecified), for which the fold change permeability is 1.4 (active).
Regarding `N#CC(C#N)=C(N)/C(C#N)=C/c1cc(O)c(O)c(O)c1`, the fold change permeability was 1.7 (active).
For `CC(C)c1nc(N(C)S(C)(=O)=O)nc(-c2ccc(F)cc2)c1/C=C/[C@@H](O)C[C@@H](O)CC(=O)O` the value was 0.9; for `Nc1nc(N)c2nc(-c3ccccc3)c(N)nc2n1`, 1.4 (active).
To `C[C@H](NC[C@H](O)CP(=O)(O)Cc1ccccc1)c1ccc(Cl)c(Cl)c1` belongs 1.1; to `CC(C)Cc1ccc(C(C)C(=O)O)cc1` (stereo unspecified), 2 (active); to `C=CCN1CCc2c(cc(O)c(O)c2Cl)C(c2ccccc2)C1` (stereo unspecified), 1.
For `CCCCCCNC(=O)n1cc(F)c(=O)[nH]c1=O` the value was 0.9.
Consider `NCCCCC(=O)O`, for which the fold change permeability is 1.1.
For `NC1(C(=O)O)CC1` the value was 0.9; for `Cc1cc(C(C)(C)C)c(O)c(C)c1CC1=NCCN1`, 0.8; for `C=C1CCN([C@H](C)[C@](O)(Cn2cncn2)c2ccc(F)cc2F)CC1`, 1.4 (active).
For `CCN1CCCC1CNC(=O)c1cc(S(N)(=O)=O)ccc1OC` (stereo unspecified) the value was 0.7 (active).
For `CCOC(=O)[C@@H](N)Cc1ccc(O)c(O)c1` the value was 0.9.
In the case of `CCOC(=O)c1c(CSc2ccccc2)n(C)c2cc(Br)c(O)c(CN(C)C)c12`, the fold change permeability is 1.4 (active).
For `COc1ccccc1CNCCCCCCNCCCCCCCCNCCCCCCNCc1ccccc1OC` the value was 0.8.

The values are drawn from PubChem BioAssay.
